Several values for one entry are separate records, joined by “and”; a condition that tells them apart may be missing. Equal entries are not always repeated. Results filed as inconclusive are left out. Activity calls are given as the source filed them. Calls come from the whole dose curve; as a rule, active = well fitted activation curve with a large enough effect; inconclusive = small, poorly fitted or top-dose-only effect; inactive = no such curve, though single readings can be large or run the other way.
target: Cellular tumor antigen p53 (Homo sapiens) (UniProt P04637); assay: Primary qHTS for small molecule compounds that upregulate eGFP-tagged delta133p53alpha (in N-terminal) cells. (AID 2060322); conditions: NCI-H358 eGFP-delta133p53alpha fluorescence, 24 h; activation: active compounds read high; note: nearly all actives have a fitted effect of over 75% in size;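 for activation: cells pre-induced with doxycycline then dosed without doxycycline; series mostly up to about 56 µM; 0% = DMSO vehicle and 100% = reference activator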
Outline: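 NCI-H358 cells pre-induced 24 h with 10 ng/ml doxycycline for eGFP-delta133p53alpha, plated dox-free and exposed 24 h at 37C to titrated compounds. Fixed, Hoechst-stained; gated GFP peak intensity by laser scanning cytometry, normalized to DMSO (0%) and 57.5 uM 5-azacytidine (100%).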
Potency is the fitted concentration of half-maximal effect.

Cellular tumor antigen p53 (Homo sapiens), sequence (P04637 whole entry, looked up): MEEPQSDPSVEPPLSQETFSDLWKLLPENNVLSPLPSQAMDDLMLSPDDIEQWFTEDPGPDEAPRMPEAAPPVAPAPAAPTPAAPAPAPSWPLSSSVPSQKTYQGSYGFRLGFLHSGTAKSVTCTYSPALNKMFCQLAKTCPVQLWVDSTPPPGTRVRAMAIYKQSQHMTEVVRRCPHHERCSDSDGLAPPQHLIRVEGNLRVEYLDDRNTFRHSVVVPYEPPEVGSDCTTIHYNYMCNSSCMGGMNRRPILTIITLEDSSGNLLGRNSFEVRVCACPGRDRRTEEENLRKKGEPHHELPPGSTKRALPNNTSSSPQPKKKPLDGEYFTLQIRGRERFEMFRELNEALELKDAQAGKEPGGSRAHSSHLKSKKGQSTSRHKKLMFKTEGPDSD

Compound | activation | Potency
COc1ccc(S(=O)(=O)Nc2nc(-c3cccc([N+](=O)[O-])c3)cs2)cc1OC | 1.67% (inactive) | 
O=C(Cc1c(F)cccc1F)Nc1cc(OCc2ccc(Cl)cc2)ccn1 | 15.7% (inactive) | 
COc1cc(CCc2ccc(OCC=C(C)C)cc2)cc(OC)c1OC | -17.6% (inactive) | 
CC(O)C1C(=O)N2C(C(=O)O)=C(SC3CNC(C(=O)N(C)C)C3)C(C)C12 (centres undefined) | -0.506% (inactive) and -5.25% (inactive) | 
Clc1ccc(C(Cn2ccnc2)OCc2c(Cl)cccc2Cl)c(Cl)c1 (centres undefined) | 27.9% (inactive) and 17% (inactive) | 
CC[C@H](C)/C=C(C)/C=C/C(=O)Cc1cc(O)c(C)c(O)c1C=O | 7.63% (inactive) | 
O=C(O)c1cc2cccc([N+](=O)[O-])c2[nH]1 | 10.3% (inactive) | 
C=C/C=C/[C@@H]1OC[C@H](/C=C/C=C/C)[C@H]1O | -11.5% (inactive) | 
Nc1ccccc1NC(=O)c1ccc(CNc2nccc(-c3cccnc3)n2)cc1 | 65.9% (inactive) | 
CC[C@H](Nc1ncnc2nc[nH]c12)c1nc2cccc(F)c2c(=O)n1-c1ccccc1 | 21.6% (inactive) and 7.67% (inactive) | 
C[C@@H]1C[C@@H]2O[C@H]2/C=C\C=C\C(=O)Cc2c(Cl)c(O)cc(O)c2C(=O)O1 |  | 14.8 µM (active)
C/C(=C\CCC1(C)C2CCC(C2)C1(C)O)C(=O)O (centres undefined) | -13.7% (inactive) | 
C=C1C(O)C(O)C2(CC3C(C)=CCC4C(C)(C(=O)O)CCCC34C)OC2C1O (centres undefined) | -22.1% (inactive) | 
C/C(=C\Cc1c(O)c(Cl)c(C)c(C=O)c1O)CC/C=C(\C)[C@H]1CC(=O)C(C)(C)O1 | -20.6% (inactive) | 
